Reference: PubChem BioAssay (Tox21)
Results filed as inconclusive are left out. Calls of active or inactive are those of the source. Unless noted, the call rests on the fitted dose curve; in most records, active means well fitted curve in the direction sought with a large enough effect in the repeat runs; inconclusive means weak or mixed curves; inactive means no such curve, though single readings can be large; an effect the other way counts as inactive or inconclusive.

Legend:
[1] = molecular target: Thyrotropin-releasing hormone receptor (Homo sapiens) (UniProt P34981); test: qHTS assay to identify small molecule agonists of the thyrotropin-releasing hormone receptor (TRHR) signaling pathway (AID 1346891; calls by dose curve;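 further: HEK293 cells expressing TRHR with calcium dye readout; series mostly up to about 58 µM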)
Sequence of Thyrotropin-releasing hormone receptor (Homo sapiens) (P34981 whole entry, looked up): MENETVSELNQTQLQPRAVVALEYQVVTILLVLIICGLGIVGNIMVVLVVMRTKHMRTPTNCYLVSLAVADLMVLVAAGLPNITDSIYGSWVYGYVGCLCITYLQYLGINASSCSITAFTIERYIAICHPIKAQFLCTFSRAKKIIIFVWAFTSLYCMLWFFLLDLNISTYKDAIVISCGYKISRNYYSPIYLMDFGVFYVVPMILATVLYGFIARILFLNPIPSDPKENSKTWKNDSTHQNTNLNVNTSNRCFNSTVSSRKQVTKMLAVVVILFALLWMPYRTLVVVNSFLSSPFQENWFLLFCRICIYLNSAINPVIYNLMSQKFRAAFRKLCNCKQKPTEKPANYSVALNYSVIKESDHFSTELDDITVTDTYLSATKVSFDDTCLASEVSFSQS
In short: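 In 1536-format, 1500 TRHR-Hek293 cells per well grew 18 h, took up calcium dye for 2 h at 37 °C, received compound, and were read kinetically; 15-point titrations, triplicates.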

[2] = Caspase-3/7 induction in HepG2 cells by small molecules, qHTS assay (AID 1346978); further: nearly all actives have a fitted effect of over 15% in size
In short: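 Caspase-3/7 induction was measured by Caspase-Glo 3/7 luminescence (30 min, room temperature) after a 17 hr compound exposure of wild-type HepG2 cells seeded at 2,000 per well and pre-incubated 5 hr.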

[3] = Caspase-3/7 induction in CHO-K1 cells by small molecules, qHTS cell viability counter screen (AID 1346979); further: nearly all actives have a fitted effect of over 35% in size; further: potency means the concentration at half of the fitted maximal effect
In short: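 To flag cytotoxic compounds, treated CHO-K1 wild-type cells were given CellTiter-Fluor at 16hr and read fluorescently after 1hr at 37C; the caspase-3/7 luminescence was measured in these same wells.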

[4] = Caspase-3/7 induction in CHO-K1 cells by small molecules, qHTS assay (AID 1346980); further: nearly all actives have a fitted effect of over 15% in size
In short: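 Luminescent Caspase-Glo 3/7 read (30min, room temperature) quantified apoptosis induction. Cells were wild-type CHO-K1, treated with compound for 17hr at 37 C and 5% CO2.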

[5] = Caspase-3/7 induction in HepG2 cells by small molecules, qHTS cell viability counter screen (AID 1346981); further: nearly all actives have a fitted effect of over 30% in size; further: potency means the concentration at half of the fitted maximal effect
In short: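 The parent HepG2 line is plated at 2,000 cells per well and rested 5 hr before compound pinning from DMSO stocks. Following a 16-hr treatment at 37 C, a fluorogenic live-cell substrate (CellTiter-Fluor) reports viability after 1 hr.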

[6] = molecular target: Nuclear receptor subfamily 1 group I member 2 (Homo sapiens) (UniProt O75469); test: Human pregnane X receptor (PXR) small molecule agonists, qHTS assay (AID 1346982); further: nearly all actives have a fitted effect of over 35% in size; further: potency means the concentration at half of the fitted maximal effect
Sequence of Nuclear receptor subfamily 1 group I member 2 (Homo sapiens) (O75469 whole entry, looked up): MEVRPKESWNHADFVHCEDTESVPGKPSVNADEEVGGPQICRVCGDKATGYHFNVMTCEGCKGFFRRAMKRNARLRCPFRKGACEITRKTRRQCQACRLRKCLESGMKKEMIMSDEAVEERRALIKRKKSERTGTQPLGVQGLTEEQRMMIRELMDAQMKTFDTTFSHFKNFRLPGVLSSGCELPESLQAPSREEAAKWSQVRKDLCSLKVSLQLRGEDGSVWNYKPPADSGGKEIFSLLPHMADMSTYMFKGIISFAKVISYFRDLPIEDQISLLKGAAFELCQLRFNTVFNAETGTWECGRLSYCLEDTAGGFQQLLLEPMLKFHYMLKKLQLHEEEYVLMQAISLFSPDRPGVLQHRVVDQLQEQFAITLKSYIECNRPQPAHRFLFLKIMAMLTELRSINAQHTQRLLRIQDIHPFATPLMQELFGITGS
In short: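 After plating in 5% charcoal-stripped FBS and a 5 hr rest, PXR-Luc HepG2 cells received compounds in DMSO. Following 24 hr at 37 C, ONE-Glo was added and light output read.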

[7] = molecular target: Cytochrome P450 2D6 (Homo sapiens) (UniProt P10635); test: Cytochrome P450 Family 2 Subfamily D Member 6 (CYP2D6) small molecule antagonists: luciferase reporter qHTS assay (AID 1671196); further: nearly all actives have a fitted effect of over 50% in size; further: potency means the concentration at half of the fitted maximal effect
Sequence of Cytochrome P450 2D6 (Homo sapiens) (P10635 whole entry, looked up): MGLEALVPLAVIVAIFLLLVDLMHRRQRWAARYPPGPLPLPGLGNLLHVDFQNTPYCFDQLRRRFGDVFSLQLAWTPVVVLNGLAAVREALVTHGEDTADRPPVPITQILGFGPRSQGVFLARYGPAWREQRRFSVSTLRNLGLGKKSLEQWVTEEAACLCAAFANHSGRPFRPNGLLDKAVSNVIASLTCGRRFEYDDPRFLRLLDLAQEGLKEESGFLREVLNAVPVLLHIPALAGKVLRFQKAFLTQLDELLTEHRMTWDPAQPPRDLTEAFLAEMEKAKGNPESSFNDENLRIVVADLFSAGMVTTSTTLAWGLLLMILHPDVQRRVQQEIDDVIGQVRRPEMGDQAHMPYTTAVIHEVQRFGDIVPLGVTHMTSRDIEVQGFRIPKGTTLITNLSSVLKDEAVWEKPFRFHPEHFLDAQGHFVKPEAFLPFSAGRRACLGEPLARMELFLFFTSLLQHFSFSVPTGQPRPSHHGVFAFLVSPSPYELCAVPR
In short: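 Quantitative HTS of Tox21 chemicals against CYP2D6 using a luminescent proluciferin substrate. After NADPH addition, 1 h room-temperature reaction; luminescence recorded 20 min post detection reagent.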

[8] = molecular target: Cytochrome P450 2C19 (Homo sapiens) (UniProt P33261); test: Cytochrome P450 Family 2 Subfamily C Member 19 (CYP2C19) small molecule antagonists: luciferase reporter qHTS assay (AID 1671197); further: nearly all actives have a fitted effect of over 65% in size; further: potency means the concentration at half of the fitted maximal effect
Sequence of Cytochrome P450 2C19 (Homo sapiens) (P33261 whole entry, looked up): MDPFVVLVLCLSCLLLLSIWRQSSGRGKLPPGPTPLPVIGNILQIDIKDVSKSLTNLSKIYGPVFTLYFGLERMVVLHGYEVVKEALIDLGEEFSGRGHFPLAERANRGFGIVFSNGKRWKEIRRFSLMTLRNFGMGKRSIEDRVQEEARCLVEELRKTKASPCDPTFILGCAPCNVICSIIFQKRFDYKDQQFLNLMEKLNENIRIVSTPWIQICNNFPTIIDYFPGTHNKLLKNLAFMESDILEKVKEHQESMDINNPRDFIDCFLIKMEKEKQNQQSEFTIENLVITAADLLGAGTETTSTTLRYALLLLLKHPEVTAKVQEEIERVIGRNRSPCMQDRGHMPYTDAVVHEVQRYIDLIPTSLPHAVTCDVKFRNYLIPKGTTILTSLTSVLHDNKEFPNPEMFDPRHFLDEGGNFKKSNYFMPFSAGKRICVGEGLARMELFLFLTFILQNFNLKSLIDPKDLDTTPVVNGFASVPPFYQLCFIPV
In short: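 Compounds were tested on CYP2C19 activity via proluciferin conversion to luciferin. The 37C, 1 h reaction followed NADPH addition; detection reagent stopped it.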

[9] = molecular target: Cytochrome P450 2C9 (Homo sapiens) (UniProt P11712); test: Cytochrome P450 Family 2 Subfamily C Member 9 (CYP2C9) small molecule antagonists: luciferase reporter qHTS assay (AID 1671198); further: nearly all actives have a fitted effect of over 50% in size; further: potency means the concentration at half of the fitted maximal effect
Sequence of Cytochrome P450 2C9 (Homo sapiens) (P11712 whole entry, looked up): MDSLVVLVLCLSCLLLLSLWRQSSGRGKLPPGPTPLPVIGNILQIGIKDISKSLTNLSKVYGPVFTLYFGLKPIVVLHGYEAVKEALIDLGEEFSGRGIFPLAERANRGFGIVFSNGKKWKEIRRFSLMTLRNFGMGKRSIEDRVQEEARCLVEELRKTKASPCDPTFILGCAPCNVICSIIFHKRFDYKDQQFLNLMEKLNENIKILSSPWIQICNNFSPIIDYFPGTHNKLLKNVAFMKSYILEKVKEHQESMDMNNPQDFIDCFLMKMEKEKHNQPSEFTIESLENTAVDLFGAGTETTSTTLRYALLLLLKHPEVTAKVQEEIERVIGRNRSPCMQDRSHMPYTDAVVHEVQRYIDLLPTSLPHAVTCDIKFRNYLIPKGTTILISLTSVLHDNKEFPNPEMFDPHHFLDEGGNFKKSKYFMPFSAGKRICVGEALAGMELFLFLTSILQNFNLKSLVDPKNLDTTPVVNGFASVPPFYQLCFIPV
In short: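 Enzyme-substrate mix preincubated with compound 10 min at room temperature; reaction started with NADPH regeneration solution, 1 h 37C. Luminescent luciferin product read after 20 min detection reagent.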

[10] = molecular target: Voltage-gated inwardly rectifying potassium channel KCNH2 (Homo sapiens) (UniProt Q12809); test: Human Ether-a-go-go-Related Gene (hERG) channel small molecule antagonists: fluorescence cell-based qHTS assay (AID 1671200); further: nearly all actives have a fitted effect of over 50% in size; further: potency means the concentration at half of the fitted maximal effect
Sequence of Voltage-gated inwardly rectifying potassium channel KCNH2 (Homo sapiens) (Q12809 whole entry, looked up): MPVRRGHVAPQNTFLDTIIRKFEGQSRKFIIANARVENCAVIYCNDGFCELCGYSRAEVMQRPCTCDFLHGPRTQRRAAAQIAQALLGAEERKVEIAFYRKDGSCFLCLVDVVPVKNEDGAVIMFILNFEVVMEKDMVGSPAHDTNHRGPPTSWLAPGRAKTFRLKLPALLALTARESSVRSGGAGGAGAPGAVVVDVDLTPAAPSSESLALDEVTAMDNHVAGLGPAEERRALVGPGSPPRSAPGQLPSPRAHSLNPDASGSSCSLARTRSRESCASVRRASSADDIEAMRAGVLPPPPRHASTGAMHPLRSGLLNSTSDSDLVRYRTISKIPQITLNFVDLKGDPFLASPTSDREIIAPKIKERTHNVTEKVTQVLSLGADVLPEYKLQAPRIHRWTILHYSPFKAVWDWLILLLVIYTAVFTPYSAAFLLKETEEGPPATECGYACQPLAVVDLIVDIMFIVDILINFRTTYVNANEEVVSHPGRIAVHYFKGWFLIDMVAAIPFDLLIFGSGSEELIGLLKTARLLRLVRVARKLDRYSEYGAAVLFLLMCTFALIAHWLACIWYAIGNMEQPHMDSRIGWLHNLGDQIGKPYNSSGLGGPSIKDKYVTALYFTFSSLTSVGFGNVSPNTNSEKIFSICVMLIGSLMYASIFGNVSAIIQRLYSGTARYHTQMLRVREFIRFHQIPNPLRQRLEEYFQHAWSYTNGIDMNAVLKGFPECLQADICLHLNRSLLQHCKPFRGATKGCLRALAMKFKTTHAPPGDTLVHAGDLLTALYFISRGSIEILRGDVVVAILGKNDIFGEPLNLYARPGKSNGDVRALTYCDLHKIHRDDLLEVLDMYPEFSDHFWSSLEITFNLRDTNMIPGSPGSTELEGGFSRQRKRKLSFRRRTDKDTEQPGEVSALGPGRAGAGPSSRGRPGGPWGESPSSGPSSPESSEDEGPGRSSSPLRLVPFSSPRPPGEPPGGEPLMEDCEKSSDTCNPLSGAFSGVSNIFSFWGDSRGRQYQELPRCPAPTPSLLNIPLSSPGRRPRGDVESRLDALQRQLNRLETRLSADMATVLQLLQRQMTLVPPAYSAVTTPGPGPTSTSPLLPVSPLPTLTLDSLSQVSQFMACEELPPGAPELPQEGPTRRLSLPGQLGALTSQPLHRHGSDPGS
In short: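 Measured: Tl+ flux via fluorescence (480/540 nm) in hERG-expressing U2OS cells after 1 h dye loading at room temperature.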

[11] = molecular target: Cytochrome P450 1A2 (Homo sapiens) (UniProt P05177); test: Cytochrome P450 Family 1 Subfamily A Member 2 (CYP1A2) small molecule antagonists: luciferase reporter qHTS assay (AID 1671199); further: nearly all actives have a fitted effect of over 50% in size; further: potency means the concentration at half of the fitted maximal effect
Sequence of Cytochrome P450 1A2 (Homo sapiens) (P05177 whole entry, looked up): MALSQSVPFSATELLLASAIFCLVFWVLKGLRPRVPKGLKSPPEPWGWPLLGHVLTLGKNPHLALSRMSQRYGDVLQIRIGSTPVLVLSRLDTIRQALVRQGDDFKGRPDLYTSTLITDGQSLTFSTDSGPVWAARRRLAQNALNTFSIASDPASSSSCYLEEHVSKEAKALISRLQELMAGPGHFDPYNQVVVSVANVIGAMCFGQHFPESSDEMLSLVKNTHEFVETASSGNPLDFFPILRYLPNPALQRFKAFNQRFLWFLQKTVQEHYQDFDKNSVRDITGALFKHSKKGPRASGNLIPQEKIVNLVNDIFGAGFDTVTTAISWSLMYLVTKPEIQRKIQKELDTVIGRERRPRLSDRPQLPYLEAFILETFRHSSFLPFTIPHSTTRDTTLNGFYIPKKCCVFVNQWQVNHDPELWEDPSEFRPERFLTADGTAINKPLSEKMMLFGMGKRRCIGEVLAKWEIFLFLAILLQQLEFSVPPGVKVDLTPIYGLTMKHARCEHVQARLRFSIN
In short: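 Quantitative high-throughput format using the P450-Glo CYP1A2 system. Reaction initiated by NADPH regeneration solution, 1 h at room temperature, then stopped with detection reagent; luminescence measured 20 min later.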

[12] = molecular target: Cytochrome P450 3A4 (Homo sapiens) (UniProt P08684); test: Cytochrome P450 Family 3 Subfamily A Member 4 (CYP3A4) small molecule antagonists: luciferase reporter qHTS assay (AID 1671201); further: nearly all actives have a fitted effect of over 50% in size; further: potency means the concentration at half of the fitted maximal effect
Sequence of Cytochrome P450 3A4 (Homo sapiens) (P08684 whole entry, looked up): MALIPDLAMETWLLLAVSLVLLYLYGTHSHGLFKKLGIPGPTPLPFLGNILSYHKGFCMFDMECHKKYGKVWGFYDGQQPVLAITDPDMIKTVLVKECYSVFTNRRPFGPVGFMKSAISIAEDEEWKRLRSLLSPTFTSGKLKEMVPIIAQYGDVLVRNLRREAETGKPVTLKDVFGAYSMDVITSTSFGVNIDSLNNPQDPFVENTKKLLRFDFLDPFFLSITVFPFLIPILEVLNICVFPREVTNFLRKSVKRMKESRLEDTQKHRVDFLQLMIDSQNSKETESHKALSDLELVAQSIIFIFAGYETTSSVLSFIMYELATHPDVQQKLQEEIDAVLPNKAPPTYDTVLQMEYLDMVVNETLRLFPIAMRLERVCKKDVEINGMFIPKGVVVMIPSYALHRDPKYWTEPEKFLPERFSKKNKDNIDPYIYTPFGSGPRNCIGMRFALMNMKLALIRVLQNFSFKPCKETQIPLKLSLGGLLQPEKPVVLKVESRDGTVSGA
In short: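 Setup: enzyme-substrate mix, compound pin transfer, 10 min RT. Reaction: NADPH regeneration solution, 1 h RT. Readout: detection reagent stops turnover, luminescence measured after 20 min, expressed in relative luminescence units.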

[13] = molecular target: Nuclear receptor subfamily 1 group I member 2 (Homo sapiens) (UniProt O75469); test: CYP3A4 induction through human pregnane X receptor (PXR) by small molecules, qHTS assay (AID 1346984); further: nearly all actives have a fitted effect of over 40% in size
In short: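 Human PXR activation is tracked via CYP3A4 promoter-luciferase in DPX-2 (HepG2) cells. Compounds treat cells for 24hr at 37C, and luminescence is read after One-Glo.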

[14] = molecular target: Nuclear receptor subfamily 1 group I member 2 (Homo sapiens) (UniProt O75469); test: Human pregnane X receptor (PXR) activation by small molecules, qHTS assay (AID 1346985); further: nearly all actives have a fitted effect of over 40% in size; further: potency means the concentration at half of the fitted maximal effect
In short: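 DPX-2 cells (HepG2 co-transfected with a PXR response element and a CYP3A4-promoter luciferase construct) were seeded at 2,000 per well, rested 5 hr at 37C, then exposed to DMSO-dissolved compounds for 24 hr. Activation was read as luciferase luminescence.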

Measured: Potency

COc1ccc(CCC(=O)c2c(O)cc(O[C@@H]3O[C@H](CO)[C@@H](O)[C@H](O)[C@H]3O[C@@H]3O[C@@H](C)[C@H](O)[C@@H](O)[C@H]3O)cc2O)cc1O
active: [9] 25.3 µM
not listed: [11] | [12] | [13] | [14]
inactive: all other assays above

CCC(=O)Oc1ccc(/C(CC)=C(\CC)c2ccc(OC(=O)CC)cc2)cc1
active: [3] 61.1 µM
not listed: [6] | [12] | [13] | [14]
inactive: all other assays above

C=CCOC(=O)/C=C\C(=O)OCC=C
active: [11] 28.8 µM
not listed: [8] | [9] | [12] | [13] | [14]
inactive: all other assays above

COCCOC
inactive: [1] | [2] | [4] | [10]
active: [3] 14.6 µM | [5] 13 µM

CCCCC(CC)CNCC(CC)CCCC (configuration not stated)
active: [7] 0.199 µM
not listed: [8] | [11] | [12] | [13] | [14]
inactive: all other assays above

CC[C@H](NC(=O)c1cc(F)ccc1NS(=O)(=O)c1cccc2cccnc12)c1ccccc1
active: [3] 46 µM | [6] 0.46 µM | [9] 9.49 µM | [12] 1.5 µM
inactive: [1] | [2] | [4] | [10]

CC(C)(CCl)c1ccccc1
not listed: [7] | [13] | [14]
inactive: all other assays above

CC1CC(=O)NN=C1c1ccc(NCC(C)(C)NCC(O)COc2cc(Cl)ccc2C#N)cc1 (configuration not stated)
active: [6] 26.6 µM | [7] 5.49 µM | [8] 13.8 µM | [9] 12.3 µM
inactive: [1] | [2] | [3] | [4] | [5] | [11]

Cc1oc(C)c(C(=O)Nc2ccccc2)c1C
inactive: [1] | [2] | [4] | [5] | [10] | [12]
active: [3] 27.3 µM | [8] 35.6 µM | [9] 35.6 µM

CCc1nn(CCCN2CCN(c3cccc(Cl)c3)CC2)c(=O)n1CCOc1ccccc1
active: [3] 29.8 µM | [6] 3.76 µM | [7] 4.9 µM | [10] 1.51 µM
inactive: [1] | [2] | [4] | [13] | [9] | [11]

CC(C)(O)c1ccccc1CC[C@@H](SCC1(CC(=O)O)CC1)c1cccc(/C=C/c2ccc3ccc(Cl)cc3n2)c1
not listed: [3] | [8] | [11] | [14]
inactive: all other assays above

COc1cc2c(cc1OC)-c1cc(=Nc3c(C)cc(C)cc3C)n(C)c(=O)n1CC2
inactive: [1] | [2] | [4] | [13] | [11]
active: [3] 29.8 µM | [6] 9.44 µM | [14] 6.31 µM | [7] 13.8 µM | [8] 17.4 µM | [9] 1.1 µM

O=C(CS)OCCOC(=O)CS
active: [11] 39.9 µM | [12] 28.3 µM
not listed: [8] | [9] | [13] | [14]
inactive: all other assays above

CC(=O)Nc1ccccc1C
not listed: [8] | [13] | [14]
inactive: all other assays above

Fc1ccccc1[C@@H](F)COC1CCC(Nc2ncnc3[nH]ncc23)CC1 (some centres not stated)
active: [3] 30.6 µM | [8] 79.6 µM | [9] 31.7 µM
inactive: [1] | [2] | [4] | [6] | [11] | [10]

COC(=O)[C@@H]1CC2=CC(=O)CC[C@]2(C)[C@@]23O[C@@H]2C[C@@]2(C)[C@@H](CC[C@@]24CCC(=O)O4)[C@H]13
not listed: [7] | [8]
inactive: all other assays above

OC(CCCN1CCCCC1)(c1ccccc1)c1ccccc1
active: [7] 0.11 µM
not listed: [8] | [12] | [13] | [14]
inactive: all other assays above

CC(COc1ccc(C(C)(C)C)cc1)OS(=O)OCCCl (configuration not stated)
active: [3] 10.9 µM | [5] 15.4 µM | [6] 9.74 µM
not listed: [8] | [12] | [13] | [14]
inactive: all other assays above

O=C(c1ccc(O)cc1)c1ccc(Cl)cc1
active: [6] 24.9 µM | [7] 64.7 µM | [8] 18.2 µM | [9] 25.7 µM | [11] 18.2 µM
inactive: [1] | [2] | [4] | [5] | [10]

C=CCNc1nc(NCC=C)nc(N2CCN(C(c3ccc(F)cc3)c3ccc(F)cc3)CC2)n1
active: [6] 13.3 µM
inactive: [1] | [2] | [4] | [5] | [8] | [11]
